PLCb3 inh: blocks human PLC-beta3 enzyme activity. Purified PLC-beta3, fluorogenic substrate, fluorescence. inhibition, % at 12.2 µM. hit rate 0.18% among 370,000; in the data active = inhibition above about 11%;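 note: 0% = median of compound wells on plate and 100% = full blocker control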
ADAM17 inh: inhibits human ADAM17; inhibition, % at 6.95 µM; hit rate 0.83% among 370,000; AID 720648; recombinant ADAM17, EDANS/DABCYL FRET peptide cleavage;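 active = inhibition above the mean of compounds lying between control limits plus 3 SD, set per campaign, cut at about 8.5% in these data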;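 note: 0% = DMSO-only wells as the low control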
proKLK7 act: activators of human kallikrein-7 zymogen | activation, % at 7 µM | purified proKLK7, EDANS-DABCYL substrate fluorescence; 100% is mature enzyme control, 0% vehicle | P49862 | hit rate 0.9% among 370,000;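 active = activation above the mean of all tested compounds plus 3 SD, computed per campaign excluding outliers beyond control limits, cut at about 13% in these data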
sPLA2-III inh: Blocks human group III sPLA2 activity; Q9NZ20; QFRET BODIPY PC-A2 liposome hydrolysis, fluorescence; inhibition, % at 12.2 µM; hit rate 0.56% among 370,000; AID 743126;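 active = inhibition above mean plus 3 SD of compounds lying within the high and low control bounds, cut at about 19% in these data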;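 note: 0% = median of test compound wells and 100% = no enzyme DMSO wells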
Target sequence (Q9NZ20 whole entry, looked up): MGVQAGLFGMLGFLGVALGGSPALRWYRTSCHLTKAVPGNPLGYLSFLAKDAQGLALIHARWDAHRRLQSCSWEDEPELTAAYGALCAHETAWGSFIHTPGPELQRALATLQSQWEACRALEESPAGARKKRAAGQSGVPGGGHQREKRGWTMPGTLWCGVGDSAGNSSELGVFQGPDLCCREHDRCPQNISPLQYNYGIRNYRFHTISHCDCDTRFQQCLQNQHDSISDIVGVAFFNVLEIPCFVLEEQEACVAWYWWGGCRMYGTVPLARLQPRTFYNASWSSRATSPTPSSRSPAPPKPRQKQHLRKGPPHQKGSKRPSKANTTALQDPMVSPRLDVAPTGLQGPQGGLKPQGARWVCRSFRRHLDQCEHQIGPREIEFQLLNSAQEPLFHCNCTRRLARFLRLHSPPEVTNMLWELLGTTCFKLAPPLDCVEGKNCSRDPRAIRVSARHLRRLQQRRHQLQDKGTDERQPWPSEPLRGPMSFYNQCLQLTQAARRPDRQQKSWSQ
ADAM10 inh: inhibits human ADAM10 | recombinant ADAM10, EDANS/DABCYL FRET peptide cleavage, 3 h | inhibition, % at 7 µM | hit rate 0.62% among 370,000;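 active = inhibition above a per-campaign cutoff equal to the mean of compounds falling between control-based bounds plus 3 SD, cut at about 20% in these data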;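 note: 0% = DMSO wells while the 100% control is not disclosed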
PLCg1 inh: PLC-gamma1 (human) inhibition, primary screen; purified PLC-gamma1, fluorogenic substrate, fluorescence; inhibition, % at 12.2 µM; hit rate 0.84% among 370,000; AID 720700; in the data active = inhibition above about 9.5%
proKLK7 act conf: confirmation of human kallikrein-7 zymogen activators. shares compounds with proKLK7 act. purified proKLK7, EDANS-DABCYL substrate fluorescence; scaled: vehicle 0, mature enzyme 100. activation, % at 7 µM. hit rate 68% among 3,200. AID 686949;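 active = activation, as change over the incubation, above the mean of all tested compounds plus 3 SD, cut at about 13% in these data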
EDANS interfere: optically interferes with EDANS-DABCYL signal, flagging KLK7 hits. AID 686952. EDANS-DABCYL substrate fluorescence interference, no enzyme, 4 h; solvent 0%, active enzyme control 100%. shares compounds with proKLK7 act. activation, % at 7 µM. hit rate 80% among 3,200;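 active = activation above the all-compound mean plus 3 SD, ignoring values outside control-based bounds, cut at about 4.8% in these data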;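 note: value is the 4 h activation minus the activation read at time zero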
* = called active by the depositor; i = inactive; / = no result shown. Shown are actives, neighbours in structure and some others; about 3.4% of the full set was active somewhere.

SMILES	PLCb3 inh	ADAM17 inh	proKLK7 act	sPLA2-III inh	ADAM10 inh	PLCg1 inh	proKLK7 act conf	EDANS interfere
COc1ccc(OC)c(CN2CCN(C(=O)c3cc4ccccc4cc3O)CC2)c1	-72	-5	-9	-53	-7	-47	/	/
COc1cc(Cn2c3ccc(NC(=O)CC(C)C(F)(F)F)cc3c(=O)n2C)ccc1F (stereo not drawn)	-293	-372	17*	-1	i	-222	-7	-7
C=CCN1C(C(=O)OCC)CSCCS1(=O)=O (stereo not drawn)	1	-3	0	4	2	-1	/	/
COc1ccc(NS(=O)(=O)c2cccc(NC(=O)c3ccccn3)c2)cc1	-8	-1	0	-18	0	-2	/	/
CCOc1ccc(NC(=O)c2cc(F)c(F)cc2Cl)cc1OCC	2	-1	0	2	2	-1	/	/
CCCCNC(=S)NNC(=O)c1csc(C(C)C)c1	3	0	0	7	7	3	/	/
CCN1CCCC1Cn1cnc2c([nH]c3ccc(OC)cc32)c1=O (stereo not drawn)	-252	-154	24*	0	-445	-181	9	10*
O=C(CCc1cccc(Cl)c1)NC1CCCN(Cc2ccccc2F)C1 (stereo not drawn)	-4	-1	1	-5	7	4	/	/
CS(=O)(=O)NN1C(=O)c2ccccc2NC1c1ccccc1O (stereo not drawn)	-300	-114	36*	-5	-307	-257	6	6.4*
Nc1ccc2c(c1)[nH]c(=O)c1cc(N)ccc12	i	-238	99*	1	i	i	61*	71*
Cc1ccc(N2CC(C(=O)Oc3cccc(N4C(=O)CCC4=O)c3)CC2=O)cc1 (stereo not drawn)	5	-1	0	-5	-6	0	/	/
Cc1ccc(S(=O)(=O)N2CCCC(C(=O)NCCN3CCC(Cc4ccccc4)CC3)C2)cc1 (stereo not drawn)	-1	0	0	-6	-10	1	/	/
COCCNC(=O)c1ccc2c(c1)NC(=O)CS2	-1	-5	0	4	-4	1	/	/
Cc1ccc(C=Nc2ccccc2C(N)=O)s1	-313	-332	17*	0	i	-270	12	14*
O=C(CSc1ccccc1)Nc1ccc2sccc2c1	-4	4	0	-14	9	2	/	/
CNc1cnc(-c2ccsc2)cn1	-225	-352	15*	-6	i	-161	12	12*
COC(=O)[C@]12C[C@H](CC(=O)NCc3ccc(C)o3)C(=O)N(Cc3ccc(Cl)cc3Cl)C1=C[C@H](COCc1ccccc1)O[C@@H]2C	1	1	0	-19	8	-4	/	/
O=C(NCCCO)c1cc2c(cn1)[nH]c1ccccc12	-69	-70	14*	6	-152	-51	5	7.6*
O=C(N/N=C/c1ccc([N+](=O)[O-])cc1)c1cccnc1	2	1	0	2	0	-1	/	/
COC(=O)[C@]12CCCCC=C1N(CCc1ccc(OC)c(OC)c1)C(=O)[C@H](CC(=O)N1CCN(C(=O)c3ccco3)CC1)C2	2	-3	0	6	-3	-1	/	/
Cn1c(C(=O)N2COCC2(C)C)cc2c(=O)n3ccccc3nc21	i	i	48*	-4	i	i	74*	70*
Cn1c(=O)[nH]c(=O)c2c1nc(N1CCOCC1)n2CCN1CCOCC1	1	3	0	2	-1	2	/	/
O=C(OCC(=O)N1CCCC1)c1cc(Cl)ccc1[N+](=O)[O-]	-5	-6	-1	4	0	1	/	/
CN1C(=O)[C@@]2(O[C@H]3c4ccccc4C=CN3C3=C2C(=O)CCC3)c2ccccc21	-41	-3	0	-8	-6	-31	/	/
Cc1coc2c(C)c3oc(=O)c(CCC(=O)N[C@H](C(=O)O)C(C)C)c(C)c3cc12	-290	-77	16*	11	-303	-217	8	10*
Cc1cc(C)[n+](-c2ccc(C(C)C)cc2)c2[nH]c(=O)[nH]c(=O)c12	i	i	27*	0	i	i	61*	65*

High-throughput results (PubChem)
